Measured values published in PubChem BioAssay (EPA / NIEHS).
The source made the active and inactive calls. Rule for the calls: active = hit-call score of the fitted dose curve at least 0.9, where 1 is the maximum; inactive = score below 0.9.

Assay: CCTE_Mundy_HCI_hNP1_Casp3_7: CCTE's Caspase-Glo 3/7 Assay in human neuroprogenitor cells for Apoptosis, Mundy Lab (AID 2284240)
Description: CCTE_Mundy_HCI_hNP1_Casp3_7 is a multiplexed, cell-based-readout assay that uses neural stem cells derived from a neuroepithelial cell lineage of WA09 embryonic cells with measurements taken at […] after chemical dosing in a microplate: 96-well plate.CCTE_Mundy_HCI_hNP1_Casp3_7 is one component of the CCTE_Mundy_HCI_hNP1_Casp3_7 assay. It measures apoptosis related to caspase activation using Luminescent Reporter.Data from the assay component CCTE_Mundy_HCI_hNP1_Casp3_7 was analyzed at the endpoint CCTE_Mundy_HCI_hNP1_Casp3_7_gain in the positive analysis fitting direction relative to DMSO as the negative control and baseline of activity. Using a type of viability reporter, gain -of-signal activity can be used to understand viability effects.
Human neural progenitor cells (hNP1) were obtained as cryopreserved cells from ArunA Biomedical, Athens Georgia. Cells are plated on pre-coated poly-L-ornithine/laminin clear bottom and opaque 96 well plates (day 0). Plates are placed in a 37 °C, 5% CO2 incubator for 40 to 44 hours at which time plates are removed from the incubator and 10 uL of a freshly made chemical solution is added to each well. Apoptosis was measured based on detection of activated caspase-3/7 using the Caspase-Glo 3/7 assay kit (Promega). Twenty-four hours after chemical treatment, 50ul of Caspase-Glo 3/7 assay buffer was added to each well and the plate incubated for 30min at room temperature. Luminescence was then recorded in each well using a FLUOstar Optima plate reader.

outcome, inactive:
NC(N)=Nc1nc(CSCCC(N)=NS(N)(=O)=O)cs1
[Cl-].[Cl-].[NH2-].[NH2-].[Pt+4]
CC1(C)S[C@@H]2[C@H](NC(=O)[C@H](N)c3ccc(O)cc3)C(=O)N2[C@H]1C(=O)O
CC1(C)S[C@@H]2[C@H](NC(=O)[C@H](N)c3ccccc3)C(=O)N2[C@H]1C(=O)O
C[C@@H]1C[C@H]2[C@@H]3CCC4=CC(=O)C=C[C@]4(C)[C@@]3(F)[C@@H](O)C[C@]2(C)[C@@]1(O)C(=O)CO
CN(C)CCC(c1ccc(Cl)cc1)c1ccccn1 (stereo unspecified)
C[C@H](CS)C(=O)N1CCC[C@H]1C(=O)O
CC(C)(C)NCC(O)c1cc(O)cc(O)c1 (stereo unspecified)

AC50, active:
CNCCC(Oc1ccc(C(F)(F)F)cc1)c1ccccc1 (stereo unspecified) 12.7 µM
CN(C)C(=O)C(CCN1CCC(O)(c2ccc(Cl)cc2)CC1)(c1ccccc1)c1ccccc1 16.5 µM
Cc1c(O)cccc1C(=O)N[C@@H](CSc1ccccc1)[C@H](O)CN1C[C@H]2CCCC[C@H]2C[C@H]1C(=O)NC(C)(C)C 18.7 µM
